# Measured values taken from PubChem BioAssay.
# Calls of active or inactive are those of the source.
# Tests used:
# [1] = E. coli DRC41 culture turbidity changes, primary screen, E. coli filamentation inducer project, strain DRC41, OD650, 48 h (AID 1152);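 also: E. coli MC1000 strain DRC41 lacking acrAB efflux pump and sulA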; details: E. coli DRC41 (acrAB sulA), higher = more signal, called active from +8 up or from −8 down
# [2] = small-molecule binders of probe aLefty1, primary screen, biochemical, small-molecule microarray, 635/667 nm fluorescence (AID 1153); details: higher = more signal;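 also: score merges spot fluorescence with signal-to-noise ratio from the scanned slide images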
# [3] = PSAC antagonists in infected red cells, primary screen, cell-based, P. falciparum Indochina, OD700, 1 h (AID 1154); details: P. falciparum Indochina infected RBC osmotic lysis, higher = more signal, called active from +8 up or from −8 down
# [4] = PSAC antagonists in infected red cells, primary screen, cell-based, P. falciparum Indochina, OD700, 2 h (AID 1155);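 also: lysis reports solute entry through the parasite surface anion channel PSAC; channel blockers reduce lysis of infected cells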; details: P. falciparum Indochina infected erythrocytes, osmotic lysis OD700; higher = more signal, called active from +8 up or from −8 down
# [5] = osmotic lysis modulators in infected erythrocytes, primary screen, PSAC antagonist project, cell-based, P. falciparum Indochina, OD700, 3 h (AID 1156); details: higher = more signal, called active from +8 up or from −8 down
# [6] = PSAC antagonists in infected red cells, primary screen, cell-based, P. falciparum Indochina, OD700, 18 h (AID 1157); details: P. falciparum Indochina infected erythrocytes, osmotic lysis OD700, 18 h; higher = more signal, called active from +8 up or from −8 down
# [7] = modulators of S6 phosphorylation in cells, primary screen, cell-based, A549, cytoblot, luminescence, serum-stimulated (AID 1158); details: A549 phospho-S6 cytoblot, 5 h, higher = more signal;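 also: serum-stimulated A549 lung adenocarcinoma cells; signal is phosphorylated S6 detected by cytoblot immunostaining with HRP secondary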
# [8] = target: NADPH oxidase 2 (Homo sapiens) (UniProt P04839); assay: NOX2-dependent H2O2 signal modulators, primary screen, NOX inhibitor project, cell-based, HEK293-NOX2, PMA-stimulated, Amplex Red fluorescence (AID 1159); details: 45 min, higher = more signal, called active from +8 up or from −8 down; also: test concentration not given here
# Sequence of NADPH oxidase 2 (Homo sapiens) (P04839 whole entry, looked up): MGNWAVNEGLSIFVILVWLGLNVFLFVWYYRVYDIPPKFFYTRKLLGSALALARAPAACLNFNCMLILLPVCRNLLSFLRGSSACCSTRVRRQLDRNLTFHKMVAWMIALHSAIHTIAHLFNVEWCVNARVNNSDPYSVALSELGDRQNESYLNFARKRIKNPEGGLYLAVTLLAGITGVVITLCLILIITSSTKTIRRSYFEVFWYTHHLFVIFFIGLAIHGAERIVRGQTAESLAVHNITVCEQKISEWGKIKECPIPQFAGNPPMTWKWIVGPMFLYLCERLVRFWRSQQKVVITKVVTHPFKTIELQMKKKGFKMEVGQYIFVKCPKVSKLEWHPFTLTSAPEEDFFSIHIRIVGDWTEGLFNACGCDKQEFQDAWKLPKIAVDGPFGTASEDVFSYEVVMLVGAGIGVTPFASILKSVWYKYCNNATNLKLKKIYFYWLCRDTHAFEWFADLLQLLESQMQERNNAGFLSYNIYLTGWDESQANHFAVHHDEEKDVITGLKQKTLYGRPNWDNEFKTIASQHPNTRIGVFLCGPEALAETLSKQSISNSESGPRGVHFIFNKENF
# [9] = target: NADPH oxidase 4 (Homo sapiens) (UniProt Q9NPH5); assay: NOX4-dependent H2O2 signal modulators, primary screen, NOX inhibitor project, cell-based, HEK293-NOX4, tetracycline-induced, Amplex Red fluorescence (AID 1160); details: 45 min, higher = more signal, called active from +8 up or from −8 down
# Sequence of NADPH oxidase 4 (Homo sapiens) (Q9NPH5 whole entry, looked up): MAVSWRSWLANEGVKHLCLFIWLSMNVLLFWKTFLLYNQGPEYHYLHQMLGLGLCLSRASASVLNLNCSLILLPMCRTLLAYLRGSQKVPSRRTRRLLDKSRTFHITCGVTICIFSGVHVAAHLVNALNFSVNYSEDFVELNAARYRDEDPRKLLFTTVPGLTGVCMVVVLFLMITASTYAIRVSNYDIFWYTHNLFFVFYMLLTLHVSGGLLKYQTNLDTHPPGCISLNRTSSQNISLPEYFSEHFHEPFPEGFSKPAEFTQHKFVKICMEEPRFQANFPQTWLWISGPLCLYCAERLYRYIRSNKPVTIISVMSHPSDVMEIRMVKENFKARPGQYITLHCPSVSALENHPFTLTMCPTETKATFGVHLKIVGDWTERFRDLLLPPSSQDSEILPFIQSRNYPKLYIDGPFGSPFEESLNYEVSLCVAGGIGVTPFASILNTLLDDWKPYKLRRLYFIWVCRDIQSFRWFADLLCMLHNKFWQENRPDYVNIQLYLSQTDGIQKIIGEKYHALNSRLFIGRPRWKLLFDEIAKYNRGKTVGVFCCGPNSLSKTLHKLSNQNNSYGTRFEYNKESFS
# [10] = target: NADPH oxidase 5 (Homo sapiens) (UniProt Q96PH1); assay: NOX5-dependent H2O2 signal modulators, primary screen, NOX inhibitor project, cell-based, HEK293-NOX5, Amplex Red fluorescence (AID 1161); details: HEK293-NOX5, ionomycin, 45 min, higher = more signal
# Sequence of NADPH oxidase 5 (Homo sapiens) (Q96PH1 whole entry, looked up): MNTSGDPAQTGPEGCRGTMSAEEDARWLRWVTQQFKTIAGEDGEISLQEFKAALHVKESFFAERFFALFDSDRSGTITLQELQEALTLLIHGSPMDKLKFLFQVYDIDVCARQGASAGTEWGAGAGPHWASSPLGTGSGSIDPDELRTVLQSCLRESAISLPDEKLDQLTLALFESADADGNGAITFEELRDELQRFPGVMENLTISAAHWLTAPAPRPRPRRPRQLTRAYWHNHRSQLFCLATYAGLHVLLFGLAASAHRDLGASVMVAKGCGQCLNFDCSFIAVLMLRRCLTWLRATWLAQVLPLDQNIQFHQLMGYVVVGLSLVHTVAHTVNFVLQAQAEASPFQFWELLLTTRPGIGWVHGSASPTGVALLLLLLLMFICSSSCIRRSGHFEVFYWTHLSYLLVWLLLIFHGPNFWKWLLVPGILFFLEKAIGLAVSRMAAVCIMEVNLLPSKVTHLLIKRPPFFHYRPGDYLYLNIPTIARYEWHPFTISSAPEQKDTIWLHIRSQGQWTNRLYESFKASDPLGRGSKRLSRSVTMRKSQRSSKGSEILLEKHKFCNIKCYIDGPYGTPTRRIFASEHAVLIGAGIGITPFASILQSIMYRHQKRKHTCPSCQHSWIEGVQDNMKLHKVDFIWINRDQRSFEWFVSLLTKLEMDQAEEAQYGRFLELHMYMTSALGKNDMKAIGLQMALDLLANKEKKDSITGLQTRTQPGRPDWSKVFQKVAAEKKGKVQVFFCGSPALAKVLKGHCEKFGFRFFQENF
Compound,z-score [1],composite z-score [2],z-score [3],z-score [4],z-score [5],z-score [6],z-score [7],z-score [8],z-score [9],z-score [10]
C=C(/C(=C/C[C@H](OC(C)=O)c1ccccc1OCCO)c1cc(C(=O)OC)ccc1OC)C(C)C,0.483 (inactive),-0.157,5.75 (inactive),0.195 (inactive),1.85 (inactive),-1.19 (inactive),1.09,0.137 (inactive),0.264 (inactive),-2.12
COCCCNC(=O)[C@@]1(Cc2ccccc2N=[N+]=[N-])N=C(c2ccc(OCCCO)cc2)O[C@H]1c1ccccc1,-0.3 (inactive),0.535,21.5 (active),4.21 (inactive),1.28 (inactive),1.4 (inactive),0.796,-2.06 (inactive),-0.374 (inactive),-1.63
COC(=O)[C@@]1(Cc2ccc(F)cc2)[C@H]2c3cc(C(=O)N(C)C)n(CCc4ccc(O)c(OC)c4)c3C[C@H]2CN1C(=O)c1ccccc1,-1.22 (inactive),1.63,-0.951 (inactive),0.236 (inactive),-0.722 (inactive),0.667 (inactive),-0.824,-0.0241 (inactive),-0.627 (inactive),-0.245
C[C@@H]1ON(c2ccc(C(=O)OC(C)(C)C)cc2)[C@H](c2ccc(O)cc2)[C@H]1C(=O)N1C(=O)OC[C@H]1Cc1ccccc1,-0.476 (inactive),0.119,3.71 (inactive),0.709 (inactive),-0.348 (inactive),0.87 (inactive),0.363,-0.394 (inactive),-0.43 (inactive),-0.209
O=C1OCC=C[C@H]2OC34C=CCN(Cc5ccccc5)C(=O)[C@H]3N(CCCCCCO)C(=O)[C@@H]4[C@@H]12 (stereo not given in full),2.56 (inactive),-0.152,0.987 (inactive),-0.567 (inactive),-0.368 (inactive),-0.924 (inactive),1.02,1.22 (inactive),-0.272 (inactive),1.87
C=C(/C(=C/C[C@@H](OC(C)=O)c1cccc(OCCO)c1)c1cc(C(=O)OC)ccc1OC)C(C)C,0.546 (inactive),0.0962,9.43 (active),1.6 (inactive),2.19 (inactive),0.75 (inactive),0.547,-2.08 (inactive),-1.07 (inactive),-2.17
C=C(/C(=C/C[C@H](OC(C)=O)c1cccc(OCCO)c1)c1cnc2ccccc2c1)C(C)C,-0.0902 (inactive),-0.0141,18.7 (active),3.44 (inactive),1.67 (inactive),1.12 (inactive),-0.343,0.175 (inactive),-0.456 (inactive),-0.923
Cn1cccc1C(O)C1C=CC2C(=O)NC(=O)C2N1Nc1ccc(Cl)cc1Cl (stereo not given),-3.18 (inactive),0.0981,2.16 (inactive),1.35 (inactive),0.304 (inactive),1.07 (inactive),-1.42,-0.663 (inactive),-3.85 (inactive),-2.71
COCCOC(=O)N1C(=O)[C@@]2(c3cc(C#CC4=CCCCC4)ccc31)[C@H](c1ccc(OCCO)cc1)N1[C@H](c3ccccc3)[C@H](c3ccccc3)OC(=O)[C@H]1[C@@H]2C(=O)NC[C@H](O)c1ccccc1,-0.149 (inactive),1.43,2.35 (inactive),1.31 (inactive),-0.352 (inactive),0.482 (inactive),0.245,1.36 (inactive),0.849 (inactive),1.44
CC(C)C[C@@H]1NC(=O)[C@@H]2C[C@H](C(=O)NCCCCCN)[C@H](c3ccc(O)cc3)N2C1=O,-0.899 (inactive),-0.463,0.932 (inactive),-0.0263 (inactive),-0.302 (inactive),0.0068 (inactive),-0.928,-0.125 (inactive),-1.36 (inactive),0.553
